Screening results: PubChem, NMMLSC
Rows were chosen to be rich in hits. Some 0.93% of all compounds tested hit in one or more screens of this group.
CIT2 TOR yeast: yeast TOR pathway CIT2-GFP modulation. GFP response vs DMSO, % at 10 µM. AID 2029. S. cerevisiae CIT2-GFP strain, flow cytometry, 3 h; 100 means same as DMSO wells. 320,000 compounds, 0.065% hits;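 active = GFP response relative to DMSO above a set limit, near the screen mean plus 3 SD, cut at about 150% in these data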;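 note: ratio of well median GFP fluorescence to mean of DMSO wells on the plate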
MEP2 TOR yeast: alters MEP2-GFP fluorescence in TOR pathway yeast screen | GFP response vs DMSO, % at 10 µM | 330,000 compounds, 0.51% hits | S. cerevisiae MEP2-GFP strain, flow cytometry GFP, 3 h; 100% = DMSO control level;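 active = GFP response versus DMSO above a set limit, roughly screen mean plus 3 SD, cut at about 180% in these data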;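 note: median GFP fluorescence of the barcode-gated MEP2-GFP cells per well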
LAP4-GFP MLPCN: alters LAP4-GFP fluorescence in TOR pathway yeast screen. S. cerevisiae LAP4-GFP multiplex, flow cytometry GFP, 3 h; median GFP as percent of DMSO wells. GFP response vs DMSO, % at 10 µM. 320,000 compounds, 0.34% hits;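 active = GFP response vs DMSO above a set limit, about the screen mean plus 3 SD, cut at about 150% in these data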
AGP1 TOR yeast: alters AGP1-GFP fluorescence in TOR pathway yeast screen; S. cerevisiae AGP1-GFP multiplex flow cytometry, 3 h; GFP as percent of DMSO wells; GFP response vs DMSO, % at 10 µM; 320,000 compounds, 0.02% hits; AID 2066;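 active = GFP response relative to DMSO above a set limit, near screen average plus 3 SD, cut at about 150% in these data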;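 note: median GFP channel fluorescence of the gated AGP1 strain per well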
RPL19A TOR yeast: yeast TOR pathway RPL19A-GFP modulation. 330,000 compounds, 0.3% hits. S. cerevisiae RPL19A-GFP strain, flow cytometry, 3 h; active compounds read low. AID 2025. percent response vs DMSO, % at 10 µM;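 active = percent response vs DMSO below 50%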;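 note: median channel GFP fluorescence of the barcoded RPL19A-GFP strain; ratio of sample median GFP to plate DMSO average so 100% = DMSO; lower means less RPL19A-GFP as with rapamycin TOR inhibition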
LAP4 cherry2: reconfirmed LAP4-GFP TOR pathway modulator in yeast; shares compounds with LAP4-GFP MLPCN; S. cerevisiae LAP4-GFP strain, flow cytometry GFP, 3 h; GFP response vs DMSO, % at 10 µM; 590 compounds, 20% hits;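 active = GFP signal as percent of the solvent control above about 150%, meaning raised reporter expression, limit read from the data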;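 note: ratio of well median GFP fluorescence to plate DMSO mean so 100% = DMSO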
MEP2 cherry2: second confirmation of modulators of TOR reporter MEP2-GFP in yeast | shares compounds with LAP4-GFP MLPCN | S. cerevisiae MEP2-GFP strain, flow cytometry GFP, 3 h | GFP response vs DMSO, % at 10 µM | 590 compounds, 10% hits;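 active = GFP signal above 150% of the solvent control wells, that is a rise of more than half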;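 note: median channel GFP fluorescence of all gated yeast cells per well; ratio of median GFP to plate DMSO average so 100% = DMSO level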
RPL19A-GFP pick2: reconfirmed modulator of RPL19A-GFP TOR reporter in yeast | GFP response vs DMSO, % at 10 µM | S. cerevisiae RPL19A-GFP strain, flow cytometry GFP, 3 h; active compounds read low; 100% means same as DMSO wells | AID 2623 | shares compounds with LAP4-GFP MLPCN | 590 compounds, 3% hits;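 active = under 65% GFP response relative to DMSO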;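 note: median GFP channel fluorescence per well over the all cells gate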
CIT2 GFP CP2: second confirmation of modulators of TOR reporter CIT2-GFP in yeast; 590 compounds, 8% hits; GFP response vs DMSO, % at 10 µM; shares compounds with LAP4-GFP MLPCN; S. cerevisiae CIT2-GFP strain, flow cytometry GFP, 3 h; DMSO control wells read 100%;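 active = GFP response vs DMSO above about 150%, limit read from the data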;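 note: median green fluorescence per well over all gated yeast cells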
AGP1-GFP pick2: second confirmation of modulators of TOR reporter AGP1-GFP in yeast; shares compounds with LAP4-GFP MLPCN; S. cerevisiae AGP1-GFP strain, flow cytometry GFP, 3 h; percent response vs DMSO, % at 10 µM; 590 tested, under 10 active; AID 2643;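 active = over 150 percent of DMSO response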;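 note: median GFP channel fluorescence over all cells without mother daughter split; sample median GFP divided by mean DMSO control so 100% equals DMSO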
s288c autofluor: counter-screen for compound autofluorescence in yeast s288c cells. shares compounds with LAP4-GFP MLPCN. S. cerevisiae s288c, 520 nm autofluorescence, flow cytometry, 3 h; active compounds read high; zero means same as solvent-only cells. 610 tested, under 10 active. AID 2757. fluorescence change (kMESF span) at 33 µM;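 active = fluorescence span over the dose series, or activity score, above about 33, limit read from the data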
Yeast autofl DR: TOR screen hit shows autofluorescence in yeast s288c | shares compounds with LAP4-GFP MLPCN | S. cerevisiae s288c parental, compound autofluorescence, flow cytometry, 3 h | 110 tested, under 10 active | fluorescence change (span) at 33 µM;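 active = fluorescence change span, or the activity score built from it, above 25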
TORC1 bypass gr: wildtype yeast growth loss with TORC1 bypass cells unaffected; shares compounds with LAP4-GFP MLPCN; S. cerevisiae BY4741 spot growth rating, 48-72 h; active compounds read low; growth rating (0-3) at 30 µM; 120 tested, under 10 active; AID 504456;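 active = growth rating at most 1 for wild type yeast while the TORC1 bypass strain still grows fully, rated 3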
* marks the source's active call; other numbers are inactive results.

What do the screens show for `CCC(Oc1cc(Cl)ccc1Cl)C(=O)N1CCC2(CC1)OCCO2` (stereo not drawn)?
CIT2 TOR yeast: 167.4*; MEP2 TOR yeast: 120.5; LAP4-GFP MLPCN: 102.6; AGP1 TOR yeast: 121.5; RPL19A TOR yeast: 107.9; LAP4 cherry2: 98.1; MEP2 cherry2: 101.5; RPL19A-GFP pick2: 100.4; CIT2 GFP CP2: 100.7; AGP1-GFP pick2: 102.0

How did Cc1ncc2n1-c1ccc(Cl)cc1C(c1ccccc1F)=NC2 do in these assays?
CIT2 TOR yeast: 95.7; MEP2 TOR yeast: 113.9; LAP4-GFP MLPCN: 106.4; AGP1 TOR yeast: 96.7; RPL19A TOR yeast: 86.5

How did C[C@H]1C[C@@H](C)C(=O)[C@@H]([C@H](O)CC2CC(=O)NC(=O)C2)C1 do in these assays?
CIT2 TOR yeast: 44.0; MEP2 TOR yeast: 81.1; LAP4-GFP MLPCN: 136.7; AGP1 TOR yeast: 53.1; RPL19A TOR yeast: 57.5; LAP4 cherry2: 129.3; MEP2 cherry2: 158.9*; RPL19A-GFP pick2: 74.3; CIT2 GFP CP2: 87.6; AGP1-GFP pick2: 73.8; s288c autofluor: 1.3; Yeast autofl DR: 0.51; TORC1 bypass gr: 0

How did CCOc1ccc(N2C(=O)/C(=C\c3cccs3)C(=O)NC2=S)cc1 do in these assays?
CIT2 TOR yeast: 45.4; MEP2 TOR yeast: 83.2; LAP4-GFP MLPCN: 103.0; AGP1 TOR yeast: 62.3; RPL19A TOR yeast: 52.2; LAP4 cherry2: 168.3*; MEP2 cherry2: 131.4; RPL19A-GFP pick2: 70.4; CIT2 GFP CP2: 74.6; AGP1-GFP pick2: 70.7; s288c autofluor: -0.4

Results for Nc1ccc2ccc3cccc[n+]3c2c1 ?
CIT2 TOR yeast: 191.5*; MEP2 TOR yeast: 224.3*; LAP4-GFP MLPCN: 147.6; AGP1 TOR yeast: 111.2; RPL19A TOR yeast: 119.5; s288c autofluor: 14.7

Results for C[C@]12C[C@H](O)[C@@H](O)CC1=CCC1C2CC[C@@]2(C)C1CC[C@@H]2O (stereo partly drawn) ?
CIT2 TOR yeast: 99.9; MEP2 TOR yeast: 87.3; LAP4-GFP MLPCN: 103.3; AGP1 TOR yeast: 93.5; RPL19A TOR yeast: 94.3

Results for Fc1ccc(C(OCCN2CCN(CCCc3ccccc3)CC2)c2ccc(F)cc2)cc1 ?
CIT2 TOR yeast: 86.6; MEP2 TOR yeast: 99.2; LAP4-GFP MLPCN: 207.6*; AGP1 TOR yeast: 87.9; RPL19A TOR yeast: 75.8; LAP4 cherry2: 103.2; MEP2 cherry2: 104.8; RPL19A-GFP pick2: 98.5; CIT2 GFP CP2: 107.1; AGP1-GFP pick2: 100.7
